# Several values for one entry are separate records, joined by “and”; a condition that tells them apart may be missing. Equal entries are not always repeated. A number with no mark means an inactive call. Records with an inconclusive call do not appear. Where a call stands in place of a potency, no number is given. Activity calls are given as the source filed them. Calls follow the shape of the dose curve; as a rule, active = well fitted curve in the direction sought with a large enough effect; inconclusive = small, poorly fitted or top-dose-only effect, or another doubt; inactive = no such curve, though single readings can be large; an effect the other way counts as inactive or inconclusive.
# Experiments:
# [1] = target: T1, Hexokinase-4 (Homo sapiens) + Glucokinase regulatory protein (Homo sapiens) (UniProt P35557+Q14397); experiment: qHTS assay for inhibitors of recombinant human GCK-GKRP interaction: Diaphorase-coupled assay (AID 743205)
# Summary of the method: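 A kinetic fluorescence read (Ex 525/Em 590 nm, every minute for 30 minutes) tracked resorufin from a G6PDH-diaphorase coupled GCK reaction. It contained 10 nM GST-GCK, 10 nM FLAG-GKRP, 5 mM glucose, 0.4 mM ATP in Hepes pH 7.6. Normalized to with/without-enzyme DMSO controls.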
# [2] = target: T1, Hexokinase-4 (Homo sapiens) + Glucokinase regulatory protein (Homo sapiens); experiment: qHTS assay for inhibitors of recombinant human GCK-GKRP interaction: ADP-Glo assay (AID 743206)
# Summary of the method: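 Pin-transferred compounds meet a 15 nM GST-GCK/15 nM FLAG-GKRP/2 uM S6P mix (dispense concentrations). ATP is then added to 0.4 mM final with 5 mM glucose, and the reaction runs 60 min at room temperature. ADP is quantified luminescently.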
# [3] = target: T1, Hexokinase-4 (Homo sapiens) + Glucokinase regulatory protein (Homo sapiens); experiment: qHTS assay for inhibitors of recombinant human GCK-GKRP interaction: HTRF assay (AID 743207)
# Summary of the method: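 After 60 min equilibration at room temperature with anti-FLAG XL665 and anti-GST antibodies, FRET ratio (665/615 nm, excitation 320 nm) was read. Proteins: GST-GCK and FLAG-GKRP, each 5 nM, plus 2 uM S6P, pH 7.1 buffer; GCK-free wells define minimum signal.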
# [4] = qHTS Assay for Identifying Gametocytocidal Compounds (AID 743244); also: potency is read from the fitted curve at half-maximal effect;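 as to max response: actives lower the fluorescent signal which means gametocytes are killed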; details: P. falciparum 3D7 stage III-V gametocytes, alamarBlue, 72 h; max response: stronger effect = lower value
# Summary of the method: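 Viability read-out was resazurin reduction (alamarBlue, 24 h) measured at Ex 525/Em 598 nm. Beforehand, late-stage (III-V) 3D7 P. falciparum gametocytes at 20,000 cells/well were incubated with compound 72 h at 37C under 5% CO2.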
# [5] = qHTS assay for measurement of the activity of small molecule inhibitors on Zika virus induced Caspase-3 activity in human astrocytoma cells (AID 1224859)
# Summary of the method: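 Luminescent caspase-3/7 read-out (30 min reagent, room temperature) in human SNB-19 cells infected 6 h with ZIKV (2 FFU/cell) after 1 h compound pre-incubation; Data were normalised to uninfected and infected wells.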
# [6] = qHTS assay for cell viability of HEK293 cells (AID 743288); details: ATP luminescence (CellTiter-Glo), 18 h; max response: stronger effect = lower value; also: nearly all actives have a fitted effect of over 50% in size
# Summary of the method: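 Readout is luciferase-coupled ATP content (CellTiter-Glo luminescence, 30 min room temperature) as a measure of metabolically competent cells. Parental HEK293 cells were plated 5 h or more before compound addition, then treated 18 h at 37 C.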
# [7] = qHTS assay for cell viability of the p53RE-bla HCT-116 cell line (AID 743292); also: nearly all actives have a fitted effect of over 55% in size
# Summary of the method: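 ATP-based luminescent viability (CellTiter-Glo, 30 min RT) after 16 h compound treatment at 37 C of p53RE-bla HCT-116 cells, seeded at 4,000 cells/well and rested 5 h before dosing.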
# [8] = qHTS assay to identify small molecule inhibitors of chordoma cells - UCH-1 (AID 1259355); also: nearly all actives have a fitted effect of over 55% in size
# Summary of the method: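 Screening used approved and investigational drugs in 15-point titration against 800 seeded cells per well. A fixed combination of auranofin with camptothecin, doxorubicin, rubitecan and topotecan followed compound addition, and growth was scored by CellTiter-Glo after 48hr.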
# [9] = qHTS assay to identify small molecule inhibitors of chordoma cells - UCH-2 (AID 1259356); also: series mostly up to about 46 µM
# T1 sequence (P35557 whole entry, looked up): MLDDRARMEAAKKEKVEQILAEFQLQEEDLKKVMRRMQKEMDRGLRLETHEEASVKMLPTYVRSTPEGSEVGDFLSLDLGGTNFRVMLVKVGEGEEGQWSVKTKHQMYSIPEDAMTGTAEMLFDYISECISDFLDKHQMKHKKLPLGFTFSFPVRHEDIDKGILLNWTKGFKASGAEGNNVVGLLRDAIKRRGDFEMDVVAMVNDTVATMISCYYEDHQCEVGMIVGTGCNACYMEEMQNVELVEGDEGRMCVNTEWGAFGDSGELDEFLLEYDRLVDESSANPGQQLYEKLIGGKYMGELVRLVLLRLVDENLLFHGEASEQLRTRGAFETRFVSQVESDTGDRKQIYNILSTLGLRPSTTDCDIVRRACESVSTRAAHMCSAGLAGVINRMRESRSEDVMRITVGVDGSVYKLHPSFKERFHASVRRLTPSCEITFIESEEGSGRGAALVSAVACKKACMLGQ
# T1 sequence (Q14397 whole entry, looked up): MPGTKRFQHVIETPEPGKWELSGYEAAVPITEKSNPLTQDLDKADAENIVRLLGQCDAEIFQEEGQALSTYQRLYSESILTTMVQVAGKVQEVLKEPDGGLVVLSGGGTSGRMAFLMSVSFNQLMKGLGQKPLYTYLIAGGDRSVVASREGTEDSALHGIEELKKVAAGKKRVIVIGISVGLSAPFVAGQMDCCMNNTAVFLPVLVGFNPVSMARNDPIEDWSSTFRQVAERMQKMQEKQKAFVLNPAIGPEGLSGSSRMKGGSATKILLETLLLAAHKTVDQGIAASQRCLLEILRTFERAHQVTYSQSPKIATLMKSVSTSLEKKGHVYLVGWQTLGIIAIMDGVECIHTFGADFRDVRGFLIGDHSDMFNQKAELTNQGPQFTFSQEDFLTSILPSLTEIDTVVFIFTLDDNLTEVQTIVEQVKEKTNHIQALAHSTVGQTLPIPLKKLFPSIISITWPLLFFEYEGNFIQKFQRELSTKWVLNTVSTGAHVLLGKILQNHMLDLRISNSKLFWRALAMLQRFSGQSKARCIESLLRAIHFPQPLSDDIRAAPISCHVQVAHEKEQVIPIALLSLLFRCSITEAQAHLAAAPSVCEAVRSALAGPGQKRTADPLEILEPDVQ
smiles,measurement,setting,value
O=C(c1ccc(OCCCc2cnc[nH]2)cc1)C1CC1,outcome,[1],inactive
same,Potency,[2],inactive
same,Potency,[3],inactive
same,max response,[4],42%
same,Potency,[5],inactive
NCC1OC(O[C@H]2[C@H](O)[C@@H](OC3C(O)C(N)CC(N)C3OC3OC(CO)C(O)C(O)C3N)O[C@@H]2CO)C(N)C(O)C1O (stereo not given in full),outcome,[1],inactive
same,Potency,[2],inactive
same,Potency,[3],inactive
same,max response,[4],40.6%
same,Potency,[5],inactive
CO[C@@]1(NC(=O)Cc2cccs2)C(=O)N2C(C(=O)O)=C(COC(N)=O)CS[C@@H]21,max response,[4],-0.875% and -15%
same,Potency,[5],inactive
N=C(N)SCCc1ccc(CCSC(=N)N)cc1,outcome,[1],inactive
same,Potency,[2],inactive
same,Potency,[3],inactive
same,max response,[4],24%
same,Potency,[5],inactive
CNC(=O)[C@H]1O[C@@H](n2cnc3c(NCc4cccc(I)c4)ncnc32)[C@H](O)[C@@H]1O,outcome,[1],inactive
same,Potency,[2],inactive
same,Potency,[3],inactive
same,max response,[4],55.6%
same,Potency,[5],inactive
Nc1ccc(O)c([N+](=O)[O-])c1,max response,[4],-7.22%
same,max response,[6],-18.2% and -13.9%
same,Potency,[7],inactive
same,Potency,[5],inactive
O=Nc1ccc2oc(=O)ccc2c1,outcome,[1],inactive
same,Potency,[2],inactive
same,Potency,[3],inactive
same,Potency,[4],1780 nM (active)
same,Potency,[5],inactive
O=C(O)[C@@H]1C[C@@H](C(=O)O)N1,outcome,[1],inactive
same,Potency,[2],inactive
same,Potency,[3],inactive
same,max response,[4],6.85%
same,Potency,[5],inactive
C[N+]1(C)[C@@H]2CC(OC(=O)[C@H](CO)c3ccccc3)C[C@H]1[C@@H]1O[C@@H]12 (stereo not given in full),max response,[4],-10.6%
same,Potency,[5],inactive
COc1cc(/C=C/C(=O)N2CCN(CC(=O)N3CCCC3)CC2)cc(OC)c1OC,max response,[4],-1.2%
same,Potency,[8],inactive
same,Potency,[9],inactive
CC(C(=O)O)c1ccc2c(c1)[nH]c1ccc(Cl)cc12 (stereo not given),max response,[4],3.15%
same,Potency,[8],inactive
same,Potency,[9],inactive
O=C(O)COc1ccc(C(=O)c2cccs2)c(Cl)c1Cl,max response,[4],-3.69% and 20.3%
same,Potency,[8],inactive
same,Potency,[9],inactive
O=C(O)/C=C\C(=O)O,max response,[6],5.88%
same,Potency,[7],inactive
same,Potency,[5],inactive

# Source: PubChem BioAssay (NCATS)
